Here are results for one sequence from publication PMC7862700, “An all-to-all approach to the identification of sequence-specific readers for epigenetic DNA modifications on cytosine”.

What all share (test): DAPPL (digital affinity profiling via proximity ligation, sequencing); 10 mM Tris-HCl pH 7.5, 50 mM NaCl, 1 mM DTT, 4% glycerol, room temperature, 30 min; GST-TFs on glutathione beads, 16-mer random dsDNA library, 0.1% formaldehyde crosslink after washing; high values mean tight binding
In assay [1] the target is T1, FLI1 (Homo sapiens, UniProt Q01543 1-452).
T1 sequence: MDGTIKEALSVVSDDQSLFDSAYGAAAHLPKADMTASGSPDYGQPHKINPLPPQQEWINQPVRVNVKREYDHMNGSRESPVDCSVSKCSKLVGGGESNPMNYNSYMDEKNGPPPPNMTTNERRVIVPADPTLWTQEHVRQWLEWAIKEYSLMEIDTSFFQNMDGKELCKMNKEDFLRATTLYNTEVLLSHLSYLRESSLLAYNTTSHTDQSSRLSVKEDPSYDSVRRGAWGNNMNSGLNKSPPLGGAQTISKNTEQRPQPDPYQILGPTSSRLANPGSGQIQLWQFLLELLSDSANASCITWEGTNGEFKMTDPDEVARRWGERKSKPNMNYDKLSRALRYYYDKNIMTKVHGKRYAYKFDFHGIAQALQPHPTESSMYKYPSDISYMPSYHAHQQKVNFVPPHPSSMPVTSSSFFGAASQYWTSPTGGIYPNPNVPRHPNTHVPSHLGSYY
The settings on record: protein: recombinant; tags: N-terminal GST; dsDNA, one strand shown. A digest of the protocol: (§1)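 Pools were built from human transcription factors expressed in yeast as GST fusions, captured on glutathione beads and DNA-barcoded, along with a tag-only sample. Incubation with 200 nmole of a 16-mer random double-stranded DNA library lasted 30 min at room temperature in Tris/NaCl/DTT/glycerol buffer, and was followed by washing, 0.1% formaldehyde crosslinking, proximity ligation, PCR amplification and Illumina NextSeq500 sequencing. Binding signal is the quotient of each hexamer's read frequency for a factor and its frequency for the tag-only sample.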

Assay [2] addresses T2, ELK1 (Homo sapiens, UniProt P19419 1-428).
T2 sequence: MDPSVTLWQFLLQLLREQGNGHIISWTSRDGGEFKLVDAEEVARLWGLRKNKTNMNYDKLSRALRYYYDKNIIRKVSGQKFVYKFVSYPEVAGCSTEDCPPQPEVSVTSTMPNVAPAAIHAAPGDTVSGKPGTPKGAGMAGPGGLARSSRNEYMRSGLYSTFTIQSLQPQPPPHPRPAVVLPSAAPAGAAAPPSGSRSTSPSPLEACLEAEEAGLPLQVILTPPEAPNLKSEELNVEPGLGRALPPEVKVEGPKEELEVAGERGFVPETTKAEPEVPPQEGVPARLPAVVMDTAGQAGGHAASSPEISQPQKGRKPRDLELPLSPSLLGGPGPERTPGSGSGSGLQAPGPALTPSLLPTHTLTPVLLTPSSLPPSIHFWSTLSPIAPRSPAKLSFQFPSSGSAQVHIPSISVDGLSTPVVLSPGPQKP
The settings on record: protein: recombinant; tags: N-terminal GST; dsDNA, one strand shown. A digest of the protocol: as §1

For assay [3], the target named is T3, GABPA (Homo sapiens, UniProt Q06546 1-454).
T3 sequence: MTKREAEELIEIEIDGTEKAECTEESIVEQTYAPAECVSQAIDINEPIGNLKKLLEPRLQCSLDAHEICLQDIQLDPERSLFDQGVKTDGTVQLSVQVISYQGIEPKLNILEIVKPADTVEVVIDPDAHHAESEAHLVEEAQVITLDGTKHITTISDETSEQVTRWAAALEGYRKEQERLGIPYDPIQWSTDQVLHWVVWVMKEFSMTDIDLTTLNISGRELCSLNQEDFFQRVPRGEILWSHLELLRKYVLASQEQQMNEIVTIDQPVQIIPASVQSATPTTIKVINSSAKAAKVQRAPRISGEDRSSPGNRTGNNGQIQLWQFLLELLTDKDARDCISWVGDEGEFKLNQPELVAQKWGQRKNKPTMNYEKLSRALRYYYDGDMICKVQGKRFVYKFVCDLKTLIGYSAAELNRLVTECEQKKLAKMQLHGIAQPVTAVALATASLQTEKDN
The settings on record: protein: recombinant; tags: N-terminal GST; dsDNA, one strand shown. A digest of the protocol: as §1

The target of assay [4] is T4, ERG (Homo sapiens, UniProt P11308 1-479).
T4 sequence: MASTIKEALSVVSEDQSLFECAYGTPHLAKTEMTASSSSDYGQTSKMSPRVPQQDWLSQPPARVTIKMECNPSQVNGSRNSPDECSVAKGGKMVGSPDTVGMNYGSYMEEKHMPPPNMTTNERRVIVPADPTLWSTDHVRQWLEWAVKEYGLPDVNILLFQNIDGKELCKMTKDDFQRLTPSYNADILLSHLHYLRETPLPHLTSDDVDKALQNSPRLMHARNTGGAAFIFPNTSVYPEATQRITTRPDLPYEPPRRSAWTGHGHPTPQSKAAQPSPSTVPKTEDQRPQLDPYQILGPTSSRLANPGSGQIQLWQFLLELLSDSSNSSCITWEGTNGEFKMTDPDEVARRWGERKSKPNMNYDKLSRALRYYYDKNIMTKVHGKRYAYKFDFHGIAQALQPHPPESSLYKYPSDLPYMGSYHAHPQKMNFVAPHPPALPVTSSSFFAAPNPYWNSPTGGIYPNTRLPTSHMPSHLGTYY
The settings on record: protein: recombinant; tags: N-terminal GST; dsDNA, one strand shown. A digest of the protocol:
as §1

In assay [5] the target is ELF1 (Homo sapiens, UniProt P32519 1-619). To be noted: protein: recombinant; tags: N-terminal GST; dsDNA, one strand shown. In outline:
as §1

Assay [6] concerns the target T5, EHF (Homo sapiens, UniProt Q9NZC4 1-300).
T5 sequence: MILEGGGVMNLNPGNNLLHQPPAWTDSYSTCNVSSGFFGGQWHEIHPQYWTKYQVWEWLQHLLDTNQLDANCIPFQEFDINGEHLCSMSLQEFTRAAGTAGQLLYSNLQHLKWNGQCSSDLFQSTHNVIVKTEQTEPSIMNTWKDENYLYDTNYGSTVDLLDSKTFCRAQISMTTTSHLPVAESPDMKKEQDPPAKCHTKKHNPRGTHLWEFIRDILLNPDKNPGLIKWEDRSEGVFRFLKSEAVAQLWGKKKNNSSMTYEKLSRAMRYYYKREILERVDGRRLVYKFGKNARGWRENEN
The settings on record: protein: recombinant; tags: N-terminal GST; dsDNA, one strand shown. In outline:
as §1

Assay [7] addresses SPI1 (Homo sapiens, UniProt P17947 1-270). The settings on record: protein: recombinant; tags: N-terminal GST; dsDNA, one strand shown. A digest of the protocol: as §1
For assay [8], the target named is SPIB (Homo sapiens, UniProt Q01892 1-262). To be noted: protein: recombinant; tags: N-terminal GST; dsDNA, one strand shown. A digest of the protocol: as §1
Sequence of SPIB (Q01892 whole entry): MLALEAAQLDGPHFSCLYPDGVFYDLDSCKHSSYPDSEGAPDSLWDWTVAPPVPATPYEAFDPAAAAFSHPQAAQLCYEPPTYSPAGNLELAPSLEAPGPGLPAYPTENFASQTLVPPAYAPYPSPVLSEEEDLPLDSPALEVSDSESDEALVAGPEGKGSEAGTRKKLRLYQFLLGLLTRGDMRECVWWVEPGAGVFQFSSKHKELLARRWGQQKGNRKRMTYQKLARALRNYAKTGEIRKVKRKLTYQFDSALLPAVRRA
Assay [9] has as its target T6, FEV (Homo sapiens, UniProt Q99581 1-238).
T6 sequence: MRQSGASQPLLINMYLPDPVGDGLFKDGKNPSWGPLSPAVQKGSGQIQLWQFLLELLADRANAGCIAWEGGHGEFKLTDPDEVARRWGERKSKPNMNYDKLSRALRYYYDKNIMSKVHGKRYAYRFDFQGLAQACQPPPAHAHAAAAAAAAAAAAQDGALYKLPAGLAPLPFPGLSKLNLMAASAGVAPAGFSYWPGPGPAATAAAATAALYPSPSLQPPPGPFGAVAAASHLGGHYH
To be noted: protein: recombinant; tags: N-terminal GST; dsDNA, one strand shown. A digest of the protocol:
as §1

For assay [10], the target named is ETV5 (Homo sapiens, UniProt P41161 1-510). The settings on record: protein: recombinant; tags: N-terminal GST; dsDNA, one strand shown. A digest of the protocol: as §1
Sequence of ETV5 (P41161 whole entry): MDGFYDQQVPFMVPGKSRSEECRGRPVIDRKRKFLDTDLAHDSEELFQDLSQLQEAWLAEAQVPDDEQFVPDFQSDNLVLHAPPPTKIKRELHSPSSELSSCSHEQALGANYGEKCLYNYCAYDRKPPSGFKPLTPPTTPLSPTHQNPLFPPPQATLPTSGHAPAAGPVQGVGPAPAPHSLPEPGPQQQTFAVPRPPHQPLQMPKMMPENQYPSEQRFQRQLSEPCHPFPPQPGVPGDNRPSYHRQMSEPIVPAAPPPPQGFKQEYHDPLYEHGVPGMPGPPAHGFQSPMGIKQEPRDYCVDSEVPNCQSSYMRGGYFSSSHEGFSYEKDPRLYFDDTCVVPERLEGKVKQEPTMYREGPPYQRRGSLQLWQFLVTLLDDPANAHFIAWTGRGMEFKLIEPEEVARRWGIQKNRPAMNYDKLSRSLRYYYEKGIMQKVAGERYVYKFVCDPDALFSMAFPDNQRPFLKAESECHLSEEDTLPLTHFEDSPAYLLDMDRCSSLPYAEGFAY
The target in assay [11] is HSF1 (Homo sapiens, UniProt Q00613 1-529). The settings on record: protein: recombinant; tags: N-terminal GST; chain copies: 3; dsDNA, one strand shown. A digest of the protocol: as §1
Sequence of HSF1 (Q00613 whole entry): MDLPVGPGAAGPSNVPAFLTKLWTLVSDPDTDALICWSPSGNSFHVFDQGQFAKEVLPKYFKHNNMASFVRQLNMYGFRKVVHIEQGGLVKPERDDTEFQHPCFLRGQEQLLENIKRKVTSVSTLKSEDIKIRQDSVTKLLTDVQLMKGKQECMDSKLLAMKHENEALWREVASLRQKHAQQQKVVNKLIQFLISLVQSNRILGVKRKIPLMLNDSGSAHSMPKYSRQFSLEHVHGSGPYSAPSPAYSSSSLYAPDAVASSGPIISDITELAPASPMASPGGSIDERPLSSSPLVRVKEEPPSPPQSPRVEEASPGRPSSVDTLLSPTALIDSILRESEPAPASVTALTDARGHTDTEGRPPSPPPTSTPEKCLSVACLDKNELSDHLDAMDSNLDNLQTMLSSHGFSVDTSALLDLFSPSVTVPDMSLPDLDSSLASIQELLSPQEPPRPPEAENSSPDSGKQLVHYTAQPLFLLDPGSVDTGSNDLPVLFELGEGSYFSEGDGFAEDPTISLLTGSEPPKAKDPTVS
Assay [12] deals with T7, SPIC (Homo sapiens, UniProt Q8N5J4 1-248).
T7 sequence: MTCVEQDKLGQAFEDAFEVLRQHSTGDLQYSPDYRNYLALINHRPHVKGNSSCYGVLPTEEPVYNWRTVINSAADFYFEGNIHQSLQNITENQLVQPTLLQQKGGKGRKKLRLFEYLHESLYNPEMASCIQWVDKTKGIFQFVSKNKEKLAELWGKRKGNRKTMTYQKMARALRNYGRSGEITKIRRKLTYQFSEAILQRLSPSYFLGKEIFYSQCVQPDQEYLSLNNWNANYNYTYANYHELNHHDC
The settings on record: protein: recombinant; tags: N-terminal GST; dsDNA, one strand shown. In outline:
as §1

Assay [13] addresses ELF4 (Homo sapiens, UniProt Q99607 1-663). The settings on record: protein: recombinant; tags: N-terminal GST; dsDNA, one strand shown. A digest of the protocol: as §1
Assay [14] deals with T8, ELK4 (Homo sapiens, UniProt P28324-2 1-405).
T8 sequence: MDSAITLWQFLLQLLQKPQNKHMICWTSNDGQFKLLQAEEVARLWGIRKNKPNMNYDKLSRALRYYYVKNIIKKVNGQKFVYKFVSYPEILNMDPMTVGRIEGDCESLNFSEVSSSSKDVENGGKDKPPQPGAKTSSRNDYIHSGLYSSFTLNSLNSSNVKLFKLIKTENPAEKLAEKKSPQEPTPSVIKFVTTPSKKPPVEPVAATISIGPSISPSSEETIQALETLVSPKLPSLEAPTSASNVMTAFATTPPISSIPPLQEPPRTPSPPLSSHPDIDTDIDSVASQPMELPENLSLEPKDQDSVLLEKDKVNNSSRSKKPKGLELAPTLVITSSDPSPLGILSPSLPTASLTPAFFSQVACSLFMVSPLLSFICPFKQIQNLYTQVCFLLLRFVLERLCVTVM
To be noted: protein: recombinant; tags: N-terminal GST; dsDNA, one strand shown. A digest of the protocol:
as §1

Assay [15] deals with T9, ETV2 (Homo sapiens, UniProt O00321 1-342).
T9 sequence: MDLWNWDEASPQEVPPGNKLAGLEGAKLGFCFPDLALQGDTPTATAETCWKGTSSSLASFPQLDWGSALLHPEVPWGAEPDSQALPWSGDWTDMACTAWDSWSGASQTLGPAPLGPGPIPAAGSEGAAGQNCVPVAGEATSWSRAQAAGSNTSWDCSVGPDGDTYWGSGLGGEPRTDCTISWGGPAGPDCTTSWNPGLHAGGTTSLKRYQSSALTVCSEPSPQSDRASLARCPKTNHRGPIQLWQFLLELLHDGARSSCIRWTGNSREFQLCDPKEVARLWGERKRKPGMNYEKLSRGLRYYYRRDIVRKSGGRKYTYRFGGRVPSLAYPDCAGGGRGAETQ
The settings on record: protein: recombinant; tags: N-terminal GST; dsDNA, one strand shown. In outline: as §1

Assay [16] addresses T10, ELF3 (Homo sapiens, UniProt P78545 1-371).
T10 sequence: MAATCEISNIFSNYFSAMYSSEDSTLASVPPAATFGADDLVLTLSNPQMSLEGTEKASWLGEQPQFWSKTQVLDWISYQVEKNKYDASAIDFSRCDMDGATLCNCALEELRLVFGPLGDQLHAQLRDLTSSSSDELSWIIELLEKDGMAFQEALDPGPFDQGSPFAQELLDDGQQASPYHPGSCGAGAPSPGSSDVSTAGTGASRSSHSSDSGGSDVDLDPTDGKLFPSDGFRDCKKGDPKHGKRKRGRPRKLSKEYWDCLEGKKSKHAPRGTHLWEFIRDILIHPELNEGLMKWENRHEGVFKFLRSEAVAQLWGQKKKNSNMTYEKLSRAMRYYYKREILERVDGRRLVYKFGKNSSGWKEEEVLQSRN
The settings on record: protein: recombinant; tags: N-terminal GST; dsDNA, one strand shown. A digest of the protocol: as §1

For assay [17], the target named is ETV1 (Homo sapiens, UniProt P50549 1-477). To be noted: protein: recombinant; tags: N-terminal GST; dsDNA, one strand shown. In outline:
as §1

Sequence of ELF1 (P32519 whole entry): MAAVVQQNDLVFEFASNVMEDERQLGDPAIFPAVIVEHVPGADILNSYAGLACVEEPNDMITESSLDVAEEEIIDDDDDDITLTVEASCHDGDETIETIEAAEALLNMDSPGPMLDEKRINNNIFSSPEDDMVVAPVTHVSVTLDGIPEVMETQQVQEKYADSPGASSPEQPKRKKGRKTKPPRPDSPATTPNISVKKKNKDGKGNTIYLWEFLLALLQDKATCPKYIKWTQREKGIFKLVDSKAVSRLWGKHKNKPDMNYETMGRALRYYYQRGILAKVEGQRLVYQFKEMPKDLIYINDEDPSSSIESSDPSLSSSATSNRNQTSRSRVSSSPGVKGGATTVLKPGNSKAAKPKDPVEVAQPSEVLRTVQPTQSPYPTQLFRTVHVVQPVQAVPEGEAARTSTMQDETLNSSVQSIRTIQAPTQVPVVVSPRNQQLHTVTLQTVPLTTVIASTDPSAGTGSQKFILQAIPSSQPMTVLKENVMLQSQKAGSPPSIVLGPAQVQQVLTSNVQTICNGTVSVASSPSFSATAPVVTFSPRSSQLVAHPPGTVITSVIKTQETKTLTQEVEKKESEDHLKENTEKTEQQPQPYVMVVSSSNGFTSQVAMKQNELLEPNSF
Sequence of ETV1 (P50549 whole entry): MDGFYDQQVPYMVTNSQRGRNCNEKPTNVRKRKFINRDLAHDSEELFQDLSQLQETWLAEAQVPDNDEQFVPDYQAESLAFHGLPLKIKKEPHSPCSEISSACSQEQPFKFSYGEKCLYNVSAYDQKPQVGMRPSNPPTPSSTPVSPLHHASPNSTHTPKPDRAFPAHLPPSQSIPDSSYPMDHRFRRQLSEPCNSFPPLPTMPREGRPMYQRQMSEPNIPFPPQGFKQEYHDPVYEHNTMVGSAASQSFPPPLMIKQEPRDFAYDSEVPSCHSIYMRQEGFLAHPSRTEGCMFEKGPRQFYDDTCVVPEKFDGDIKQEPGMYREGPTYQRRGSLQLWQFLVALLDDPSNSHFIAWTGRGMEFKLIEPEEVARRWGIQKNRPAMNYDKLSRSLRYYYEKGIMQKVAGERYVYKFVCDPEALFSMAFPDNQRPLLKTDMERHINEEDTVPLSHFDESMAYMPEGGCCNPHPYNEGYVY
Sequence of ELF4 (Q99607 whole entry): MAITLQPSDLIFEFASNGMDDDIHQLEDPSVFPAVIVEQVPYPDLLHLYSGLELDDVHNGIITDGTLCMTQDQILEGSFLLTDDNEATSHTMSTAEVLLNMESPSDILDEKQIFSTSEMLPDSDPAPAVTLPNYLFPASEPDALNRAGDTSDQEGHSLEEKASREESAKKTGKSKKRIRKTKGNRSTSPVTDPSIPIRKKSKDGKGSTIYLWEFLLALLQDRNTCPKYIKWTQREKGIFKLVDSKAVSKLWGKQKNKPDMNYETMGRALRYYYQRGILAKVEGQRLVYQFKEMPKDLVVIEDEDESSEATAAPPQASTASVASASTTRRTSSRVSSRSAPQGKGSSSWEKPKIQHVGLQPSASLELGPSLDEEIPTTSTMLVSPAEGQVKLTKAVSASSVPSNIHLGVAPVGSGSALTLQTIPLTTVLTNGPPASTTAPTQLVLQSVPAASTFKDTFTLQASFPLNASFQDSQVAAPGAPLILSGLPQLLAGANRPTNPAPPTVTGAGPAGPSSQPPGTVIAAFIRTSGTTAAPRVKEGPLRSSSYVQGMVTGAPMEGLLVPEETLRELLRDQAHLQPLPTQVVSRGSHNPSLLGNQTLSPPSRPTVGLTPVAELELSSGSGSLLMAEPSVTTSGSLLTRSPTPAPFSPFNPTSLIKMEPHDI

For GTGCTC, the binding signal in [1] was 1.26 fold enrichment (6-mer frequency, TF over GST control); in assay [2], 1.18 fold enrichment (6-mer frequency, TF over GST control); in [3], 1.25 fold enrichment (6-mer frequency, TF over GST control); in assay [4], 1.2 fold enrichment (6-mer frequency, TF over GST control); in [5], 1.19 fold enrichment (6-mer frequency, TF over GST control); in [6], 1.22 fold enrichment (6-mer frequency, TF over GST control). Also, the binding signal in [7] was 1.36 fold enrichment (6-mer frequency, TF over GST control); in assay [8], 1.3 fold enrichment (6-mer frequency, TF over GST control); in [9], 1.11 fold enrichment (6-mer frequency, TF over GST control); in assay [10], 1.15 fold enrichment (6-mer frequency, TF over GST control); in [11] it was 1.05 fold enrichment (6-mer frequency, TF over GST control); in assay [12], 1.21 fold enrichment (6-mer frequency, TF over GST control). For the same sequence, the binding signal in assay [13] is 1.12 fold enrichment (6-mer frequency, TF over GST control); in [14], 1.05 fold enrichment (6-mer frequency, TF over GST control); in [15], 1.16 fold enrichment (6-mer frequency, TF over GST control); in assay [16], 1.26 fold enrichment (6-mer frequency, TF over GST control); in assay [17] it was 1.29 fold enrichment (6-mer frequency, TF over GST control).
